An excerpt weighted towards active compounds, which were near 1.6% of everything screened.
KCNQ2 pot = potentiators of rat KCNQ2 potassium channel | B-score at 10 µM | CHO-K1 KCNQ2, FluxOR thallium flux fluorescence; hits give high values | Potassium voltage-gated channel subfamily KQT member 2 (Rattus norvegicus), O88943 | AID 2239, 2010 | actives 0.54% (n = 310,000);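 active = fluorescence ratio B-score at least 3 SD of library B-scores, with initial fluorescence B-score within 3 of them, cut at about 5.3 in these data; same plate scores as AID 2156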;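 note: B-score of peak minus minimum over baseline fluorescence ratio after K+ and Tl+ stimulus; positive B-score means potentiation of KCNQ2 with more thallium influx and brighter signal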
KCNQ2 block = rat KCNQ2 potassium channel inhibitors, primary screen, cell-based, CHO-K1, FluxOR thallium flux, B-score; Potassium voltage-gated channel subfamily KQT member 2 (Rattus norvegicus), O88943; 20 min; hits give low values; B-score at 10 µM; actives 1.1% (n = 310,000); AID 2156, 2009;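 active = fluorescence ratio B-score at most minus 3 library SDs, with starting brightness B-score within 2 library SDs, cut at about -5.5 in these data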
KCNQ2 inh conf = rat KCNQ2 potassium channel inhibitors, confirmation, cell-based, thallium flux; actives 57% (n = 1,000); activity change, negative = inhibition, % at 10 µM; KCNQ2-expressing cells, inhibition; hits give low values; shares compounds with KCNQ2 block
KCNQ1 spec = human KCNQ1 channel inhibition, counter-screen for KCNQ2 inhibitor project, cell-based, FluxOR thallium flux; shares compounds with KCNQ2 block; KCNQ1-expressing cells, FluxOR thallium flux fluorescence; hits give low values; actives 15% (n = 1,000); activity change, negative = inhibition, % at 10 µM;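 active = activity change at least 3 SD of negative controls below their mean in both duplicate wells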;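 note: CHO cells stably transfected with KCNQ1 and depolarized by potassium stimulus; peak minus minimum fluorescence over baseline after thallium addition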
Target sequence (P51787 whole entry, looked up): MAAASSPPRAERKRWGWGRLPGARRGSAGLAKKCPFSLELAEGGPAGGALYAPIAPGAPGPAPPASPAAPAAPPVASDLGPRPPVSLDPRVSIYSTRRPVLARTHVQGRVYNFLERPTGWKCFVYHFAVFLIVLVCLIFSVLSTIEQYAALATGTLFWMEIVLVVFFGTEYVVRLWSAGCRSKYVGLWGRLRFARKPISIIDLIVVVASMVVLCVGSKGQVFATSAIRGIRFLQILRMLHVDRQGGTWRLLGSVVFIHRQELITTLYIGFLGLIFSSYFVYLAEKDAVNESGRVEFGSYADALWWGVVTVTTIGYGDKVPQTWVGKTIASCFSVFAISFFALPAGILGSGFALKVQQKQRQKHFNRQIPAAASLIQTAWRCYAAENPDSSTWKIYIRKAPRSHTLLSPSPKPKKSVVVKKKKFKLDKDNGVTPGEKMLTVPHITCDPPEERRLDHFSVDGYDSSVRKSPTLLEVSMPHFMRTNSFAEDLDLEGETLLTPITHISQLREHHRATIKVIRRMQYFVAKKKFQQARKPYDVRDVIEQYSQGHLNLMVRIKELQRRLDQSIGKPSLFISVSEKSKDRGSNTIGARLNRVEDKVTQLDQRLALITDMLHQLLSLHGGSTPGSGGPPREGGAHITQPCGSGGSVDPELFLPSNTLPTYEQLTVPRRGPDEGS
CHO parental ctr = thallium flux change in parental CHO cells, counter-screen for KCNQ2 inhibitor project; shares compounds with KCNQ2 block; hits give low values; activity change, % at 10 µM; actives 14% (n = 1,000)
KCNQ2 patch conf = rat KCNQ2 channel inhibitors, confirmation, cell-based, automated patch clamp, single concentration. shares compounds with KCNQ2 block. KCNQ2-expressing cells, automated patch clamp current. calls only at 10 µM. actives 49% (n = 550)
A number is an active result; i = inactive; nt = not tested or not shown; + = active, no number. Unless noted, the rule behind the calls is not given here.

SMILES | KCNQ2 pot | KCNQ2 block | KCNQ2 inh conf | KCNQ1 spec | CHO parental ctr | others
CSc1ccccc1NC(=O)CN(C1CCCCC1)S(C)(=O)=O | nt | i | nt | nt | nt
Cc1cc(C)c(OCC(=O)N2CC=C(c3ccccc3)CC2)c(C)c1 | i | -6.9 | -29% | i | i | KCNQ2 patch conf=i
Cc1ccc(-c2nnc(-c3ccccc3)c(-c3ccccc3)n2)cc1 | nt | i | nt | nt | nt
N#C/C(=C\c1ccccc1[N+](=O)[O-])C(=O)NC1CCCCC1 | i | -6.9 | -34% | i | i | KCNQ2 patch conf=+
Cc1cccc(C)c1OC1(c2ccccc2)OC(=O)c2ccccc21 (stereo not given) | i | -8.6 | i | i | i
Cc1ccc(S[C@@H](CCN2CC[C@H](C)CCC2=O)c2ccccc2)cc1 | nt | i | nt | nt | nt
COc1ccc(CN2CCN(C(=O)Cn3ncn4cccc4c3=O)CC2)c(OC)c1OC | i | i | nt | nt | nt
Cc1ccc(S(=O)(=O)N2CCOCC2)cc1NC(=O)COC(=O)CNC(=O)c1ccc(Cl)cc1Cl | nt | i | nt | nt | nt
CCn1c(C(=O)N2CCCC(C(=O)O)C2)cc2sccc21 (stereo not given) | i | i | nt | nt | nt
O=C(N/N=C/c1cccs1)c1cnccn1 | nt | i | nt | nt | nt
CCOCc1nnc(NC(=O)C2CC(=O)N(CCc3ccc(F)cc3)C2)s1 (stereo not given) | i | i | nt | nt | nt
CCCCNC(=O)C(=O)Nc1cc2c3c(c1)CCC(=O)N3CCC2 | nt | i | nt | nt | nt
Cn1cc(/C=C(\NC(=O)c2ccccc2)C(=O)N2CCOCC2)c2ccccc21 | nt | i | nt | nt | nt
CCCCc1nc2ccccc2c(=O)n1NC(=O)c1c(O)c2c(n(CC(C)C)c1=O)CCCC2 | nt | i | nt | nt | nt
Cc1cccc(NC(=O)CSCc2c(C)noc2C)c1C | i | i | nt | nt | nt
COc1ccccc1NC(=O)CN1CCN(C(=O)C2CCCO2)CC1 (stereo not given) | i | i | nt | nt | nt
O=[N+]([O-])c1ccc(C2CCCC/C2=N\OCc2cccc(F)c2)c([N+](=O)[O-])c1 (stereo not given) | i | -8.3 | i | i | i
Cc1c(C(=O)Oc2cccc3ccccc23)cnn1-c1ccccc1 | i | -9.3 | i | i | i
COc1cccc(NC(=O)CN(C)C(=O)c2cccc(S(=O)(=O)N3CCN(c4ccccc4)CC3)c2)c1 | i | i | nt | nt | nt
COc1ccc(-c2cn[nH]c2-c2ccc(O)cc2O)cc1 | nt | i | nt | nt | nt
COc1cccc(OC)c1C(=O)Nc1ccccc1Sc1ccccc1 | i | -7 | i | i | i
Cc1cccc(NC(=O)Cn2nnc3sc4c(c3c2=O)CC(C)(C)OC4)c1 | nt | i | nt | nt | nt
CC(C)CCn1cnc2c(oc3nc4c(cc32)CCCC4)c1=O | i | i | nt | nt | nt
O=C(CSc1ccc(Cl)cc1)N1CCN(c2c(Cl)cccc2[N+](=O)[O-])CC1 | i | -8.2 | i | i | i
O=C(O)CCc1ccc(-c2ccc(F)cc2)n1CC(=O)O | nt | i | nt | nt | nt
SMILES | KCNQ2 pot | KCNQ2 block | KCNQ2 inh conf | KCNQ1 spec | CHO parental ctr | others
O=C(CCc1nc2ccccc2s1)OCc1ccccc1F | i | i | nt | nt | nt
COc1ccc(C(CNC(=O)c2oc3cc(C)c(C)cc3c2C)N2CCCCC2)cc1 (stereo not given) | nt | i | nt | nt | nt
O=C(Nc1cc(Cl)ccc1O)C1CC(c2ccccc2Cl)=NO1 (stereo not given) | nt | i | nt | nt | nt
CCC(C)Sc1ccc(-c2nc3ccc(C)cn3c2NCc2ccccc2)cc1OC (stereo not given) | nt | i | nt | nt | nt
OCc1nc2c(ccc3ccccc32)[nH]1 | i | i | nt | nt | nt
CC1CCCN(C(=O)N2c3ccccc3Sc3ccccc32)C1 (stereo not given) | i | -6.9 | -15% | i | i | KCNQ2 patch conf=i
COCCCN(C(=S)Nc1cc(Cl)cc(Cl)c1)C(C)c1ccccn1 (stereo not given) | i | -8.5 | i | i | i
Cc1ccc(-c2nn(-c3ccccc3)cc2CO)cc1 | nt | i | nt | nt | nt
CCOC(=O)C(CCSC)Nc1nc(Cl)nc(Nc2ccc(Cl)cc2)n1 (stereo not given) | nt | i | nt | nt | nt
Cc1ccc2nc(-c3ccccc3)cc(C(=O)NCC3CCCO3)c2c1 (stereo not given) | nt | i | nt | nt | nt
COc1cc2c(C(=O)N3CCN(c4ccccc4)CC3)c(C)oc2cc1Br | i | -7.4 | -37% | i | i | KCNQ2 patch conf=+
CCOC(=O)CSc1nnc(-c2cc(OC)c(OC)c(OC)c2)o1 | i | i | nt | nt | nt
CCOC(=O)c1cc(CC)sc1NC(=O)COC | nt | i | nt | nt | nt
Cc1ccc(NC(=O)NCc2ccccn2)c(C)c1 | i | i | nt | nt | nt
CCN(CC)S(=O)(=O)c1ccc(Cl)c(OC)c1 | i | i | nt | nt | nt
CC1(C(=O)OCC(=O)NCCNC(=O)COC(=O)C2(C)CC2(Cl)Cl)CC1(Cl)Cl (stereo not given) | i | i | nt | nt | nt
CCN(CC)CCNC(=O)c1ccc(NC(=O)c2cn(-c3ccccc3)nc2-c2cccs2)cc1 | i | -12 | -42% | -50% | -37% | KCNQ2 patch conf=+
O=C1N=C(C=c2ccc(=Cc3[nH]c(=O)[nH]c3O)cc2)C(=O)N1 | nt | i | nt | nt | nt
CC(C)CCN(CC(=O)NCc1ccc(F)cc1)S(=O)(=O)c1ccccc1F | nt | i | nt | nt | nt
CN(C(=O)COC(=O)COc1ccc(Cl)cc1)C1CCCCC1 | nt | i | nt | nt | nt
c1ccc(Cn2nnnc2C(c2ccccc2)N2CCN(c3nc4ccccc4s3)CC2)cc1 (stereo not given) | i | -7.9 | -37% | i | i | KCNQ2 patch conf=i
Cn1c(C(=O)N(Cc2ccccc2)Cc2ccccn2)cc2sccc21 | i | -8.26 | i | i | i
CCN1CCN(c2cc(N3CCc4ccccc4C3)c(F)cc2[N+](=O)[O-])CC1 | i | -6.9 | -29% | i | i
O=C(CCn1c(=O)oc2ccccc21)N(Cc1ccccc1)c1ccccc1 | i | -11 | -32% | i | i | KCNQ2 patch conf=+
Cc1ccc(NC(=O)CSc2nnc(C3CC3)n2N)cc1S(=O)(=O)N1CCOCC1 | i | i | nt | nt | nt
SMILES | KCNQ2 pot | KCNQ2 block | KCNQ2 inh conf | KCNQ1 spec | CHO parental ctr | others
O=C(CSc1nnc(CNC(=O)c2ccco2)o1)Nc1ccc(Br)cc1 | i | i | nt | nt | nt
Cc1cc(C)cc(N(CC(=O)NC(C)(C)C)C(=O)CNC(=O)c2cccs2)c1 | nt | i | nt | nt | nt
CC1(C)C2CCC1(C)C(OC(=O)CC(=O)O)C2 (stereo not given) | i | -8.2 | nt | nt | nt
CN1/C(=C\C(=S)NC(=O)c2cccc(Br)c2)C(C)(C)c2ccccc21 | i | -7.8 | -22% | i | i | KCNQ2 patch conf=+
C/C=C/C(O)c1ccc2ccccc2c1 (stereo not given) | nt | i | nt | nt | nt
Cc1c(CCOC(=O)CC23CC4CC(CC(C)(C4)C2)C3)sc[n+]1CC(=O)c1ccccc1 | i | -7.8 | i | i | i
